Reference: PubChem BioAssay AID1649 (The Scripps Research Institute Molecular Screening Center, 2009)
This is one part of the list. Values without a mark were called inactive. Activity calls are given as the source filed them. Cut-off read from the data, not from the text of the source: active = activation above about 33%; inactive = the rest.

Test: NPY-Y2 potentiators or agonists, counter-screen for NPY-Y1 potentiator project, cell-based, fluorescence (AID 1649)
Conditions: HEK293-CNG cells, membrane-potential fluorescence (FLIPR), 1536-well; at 3.6 µM; active compounds read high

SMILES	activation
CCn1c2ccccc2c2cc(NC(=O)Nc3ccc([N+](=O)[O-])cc3C)ccc21	20.9%
CC(=O)c1ccc(NC(=O)C2CC(=O)Nc3nc4ccccc4n32)cc1 (stereo unspecified)	22.9%
O=[N+]([O-])c1cc(Cl)cc(/C=N/NC(=S)Nc2cc(S(=O)(=O)N3CCOCC3)ccc2Cl)c1O	64.8% (active)
N#Cc1ccc(C(=O)Nc2nc(-c3cccs3)c(C(=O)C(F)(F)F)s2)cc1	-11.7%
O=C(Nc1ccccc1C(F)(F)F)c1cc(-c2ccc(O)cc2)on1	-13.4%
COC(=O)c1ccc(NC(=O)CN(c2ccc(C)cc2)S(=O)(=O)c2c(C)n[nH]c2C)cc1	27.7%
O=C(Nc1ccc2c(c1)CCC2)c1cccc(S(=O)(=O)Nc2ccccc2Cl)c1	-2.29%
Cc1ccccc1NCC(=O)N/N=C\c1ccc([N+](=O)[O-])s1	26.6%
COCCn1nnnc1C(c1ccccc1Cl)N1CCN(c2ccccc2OC)CC1 (stereo unspecified)	-5.69%
Cc1cccc(OCC(O)CN2CCN(CCN3C(=O)c4cccc5cccc(c45)C3=O)CC2)c1C (stereo unspecified)	49.7% (active)
CC1=C/C(=N\OS(=O)(=O)c2ccccc2)C=CC1=O	35.6% (active)
O=C(c1cccs1)N1CCN(C(=O)N2CCOCC2)CC1	-5.13%
CSc1nc(-c2ccco2)nn1C(=O)c1ccccc1Cl	18.9%
CN1C(=O)c2ccccc2C(C(=O)NCCCN2CCCC2)C1c1c[nH]c2ccccc12 (stereo unspecified)	-3.74%
COC(=O)c1sc(-c2ccc(C(C)(C)C)cc2)cc1NC(=O)/C=C/C(=O)O	26.2%
O=C1/C(=C/c2coc3ccc(O)cc3c2=O)SC(=S)N1c1ccccc1	17.4%
